In PubChem BioAssay (EPA / NIEHS):
Where “and” joins values, the source holds several entries; their conditions need not be identical. Identical values can stand only once. More than one record can exist for a structure, and the calls need not agree. Calls of active or inactive are those of the source. The calls were made as follows: active = hit-call score of the fitted dose curve at least 0.9, where 1 is the maximum; inactive = score below 0.9.

Target: Paired box protein Pax-6 (Homo sapiens) (UniProt P26367)
Sequence (P26367 whole entry, looked up): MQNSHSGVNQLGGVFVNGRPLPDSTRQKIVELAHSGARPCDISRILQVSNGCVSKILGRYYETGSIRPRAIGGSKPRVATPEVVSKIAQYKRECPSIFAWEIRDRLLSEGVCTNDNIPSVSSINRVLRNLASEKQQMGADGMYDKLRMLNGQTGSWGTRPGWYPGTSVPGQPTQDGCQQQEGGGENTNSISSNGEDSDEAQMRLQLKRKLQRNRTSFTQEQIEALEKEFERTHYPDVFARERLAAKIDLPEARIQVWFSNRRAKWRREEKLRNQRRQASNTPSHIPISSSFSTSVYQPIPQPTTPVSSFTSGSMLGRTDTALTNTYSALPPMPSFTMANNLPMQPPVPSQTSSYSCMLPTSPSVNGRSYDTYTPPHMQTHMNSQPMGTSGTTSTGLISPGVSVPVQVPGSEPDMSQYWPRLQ
Assay: ATG_Pax6_CIS: Attagene CIS-FACTORIAL HepG2 Assay for human Paired Box 6 (PAX6) (AID 2282956)
Conditions: HepG2 CIS-FACTORIAL PAX6 reporter transcription, RNA readout; actives raise or lower the signal
In short: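 HepG2 cells transiently transfected with multiplexed cis-promoter reporter units (endogenous TF activity) were dosed for 24 h. Reporter mRNA was quantified by RT-PCR, 6-FAM labeling, HpaI digestion and capillary electrophoresis; bidirectional fitting versus DMSO baseline.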

SMILES	outcome	AC50
CCC(O)=C1C(=O)CC(C(=O)O)CC1=O (stereo unspecified)	inactive	–
COC(=O)c1cccc(C)c1S(=O)(=O)NC(=O)Nc1nc(OCC(F)(F)F)nc(N(C)C)n1	inactive	–
N[C@@H](Cc1cc(I)c(Oc2ccc(O)c(I)c2)c(I)c1)C(=O)O	inactive	–
S=C([S-])NCCNC(=S)[S-].[Mn+2]	inactive	–
CCN(Cc1c(F)cccc1Cl)c1c([N+](=O)[O-])cc(C(F)(F)F)cc1[N+](=O)[O-]	–	7.64 µM (active)
CC(=O)[C@H]1CC[C@H]2[C@@H]3CCC4=CC(=O)CC[C@]4(C)[C@H]3CC[C@]12C	inactive	24.6 µM (active)
S=C(S)NCCNC(=S)S.[Mn+2].[S-]C([S-])=NCCN=C([S-])[S-].[Zn+2]	inactive	9.92 µM (active) and 15 µM (active) and 12 µM (active)
C#CCOC(=O)[C@@H](C)Oc1ccc(Oc2ncc(Cl)cc2F)cc1	inactive	–
c1ccc2[nH]c(-c3cscn3)nc2c1	inactive	–
CN(C)C(=O)Nc1ccc(Cl)c(Cl)c1	inactive	–
CCCN(CCC)c1c([N+](=O)[O-])cc(C(F)(F)F)c(N)c1[N+](=O)[O-]	inactive	–
COC(=O)c1ccccc1C(=O)O	inactive	–
CC1(C)C(C=C(Cl)Cl)C1C(=O)OCc1cccc(Oc2ccccc2)c1 (stereo unspecified)	inactive	–
C[C@]12CC[C@@H]3c4ccc(O)cc4C[C@@H](CCCCCCCCCS(=O)CCCC(F)(F)C(F)(F)F)[C@H]3[C@@H]1CC[C@@H]2O (stereo partly specified)	inactive	–
CCC(C)OC(=O)N1CCCCC1CCO (stereo unspecified)	inactive	–
COCCO	inactive	–
c1ccc(Nc2ccccc2)cc1	inactive	–
O=C(c1ccccc1)C1CCCCC1	inactive	–
COc1c(Cl)ccc(Cl)c1C(=O)O	inactive	–
O=C(c1ccc(O)cc1O)c1ccc(O)cc1O	inactive	–
CCOC(=O)c1ccc(O)cc1	inactive	100 µM (active)
O=C(O)C1(C(=O)Nc2ccc(Cl)cc2Cl)CC1	inactive	–
CC(C)(C)[C@@H](O)[C@@H](Cc1ccc(Cl)cc1)n1cncn1	inactive	–
CC(C)(c1ccc(O)cc1)c1ccc(O)cc1	inactive	105 µM (active) [middle of 4 runs]
CCOC(=O)C(C)Oc1ccc(Oc2cnc3cc(Cl)ccc3n2)cc1 (stereo unspecified)	inactive	–
N#CSCSc1nc2ccccc2s1	inactive	11.1 µM (active)
CC(=O)S[C@@H]1CC2=CC(=O)CC[C@]2(C)[C@H]2CC[C@@]3(C)[C@@H](CC[C@@]34CCC(=O)O4)[C@H]12	inactive	–
CC(C)CCCCCCc1ccc(O)cc1	inactive	17.9 µM (active) and 20.8 µM (active) and 19.9 µM (active)
CCOC(=O)NCCOc1ccc(Oc2ccccc2)cc1	inactive	–
CCNc1nc(N)nc(Cl)n1	inactive	–

Test system: not listed separately
Assay: ATG_PXRE_CIS: Attagene CIS-FACTORIAL HepG2 Assay for human Pregnane X Receptor Element (PXRE) (AID 2282957)
Conditions: HepG2 Attagene CIS-FACTORIAL PXRE reporter, mRNA; actives raise or lower the signal
In short: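 Cis-element reporter mRNA in human hepatoma HepG2 cells is measured 24 h post-dosing by RT-PCR, primer-extension labeling and capillary electrophoresis; gain or loss of signal is fitted relative to DMSO.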

SMILES	outcome	AC50
CCC(O)=C1C(=O)CC(C(=O)O)CC1=O (stereo unspecified)	inactive	–
COC(=O)c1cccc(C)c1S(=O)(=O)NC(=O)Nc1nc(OCC(F)(F)F)nc(N(C)C)n1	–	34.5 µM (active)
S=C([S-])NCCNC(=S)[S-].[Mn+2]	inactive	–
CCN(Cc1c(F)cccc1Cl)c1c([N+](=O)[O-])cc(C(F)(F)F)cc1[N+](=O)[O-]	–	1.26 µM (active)
S=C(S)NCCNC(=S)S.[Mn+2].[S-]C([S-])=NCCN=C([S-])[S-].[Zn+2]	inactive	13.2 µM (active) and 13 µM (active) and 12.9 µM (active)
C#CCOC(=O)[C@@H](C)Oc1ccc(Oc2ncc(Cl)cc2F)cc1	–	19.1 µM (active)
c1ccc2[nH]c(-c3cscn3)nc2c1	inactive	10 µM (active)
CCCN(CCC)c1c([N+](=O)[O-])cc(C(F)(F)F)c(N)c1[N+](=O)[O-]	–	1.29 µM (active)
COC(=O)c1ccccc1C(=O)O	inactive	–
CC1(C)C(C=C(Cl)Cl)C1C(=O)OCc1cccc(Oc2ccccc2)c1 (stereo unspecified)	–	7.62 µM (active)
C[C@]12CC[C@@H]3c4ccc(O)cc4C[C@@H](CCCCCCCCCS(=O)CCCC(F)(F)C(F)(F)F)[C@H]3[C@@H]1CC[C@@H]2O (stereo partly specified)	–	363 nM (active) [middle of 4 runs]
CCC(C)OC(=O)N1CCCCC1CCO (stereo unspecified)	–	20.7 µM (active) and 15 µM (active)
COCCO	inactive	24.7 µM (active)
COc1c(Cl)ccc(Cl)c1C(=O)O	inactive	–
O=C(c1ccc(O)cc1O)c1ccc(O)cc1O	inactive	–
CCOC(=O)c1ccc(O)cc1	inactive	–
O=C(O)C1(C(=O)Nc2ccc(Cl)cc2Cl)CC1	–	69.7 µM (active)
CC(C)(C)[C@@H](O)[C@@H](Cc1ccc(Cl)cc1)n1cncn1	–	13.5 µM (active)
CCOC(=O)C(C)Oc1ccc(Oc2cnc3cc(Cl)ccc3n2)cc1 (stereo unspecified)	–	35.1 µM (active)
CC(C)CCCCCCc1ccc(O)cc1	–	2.88 µM (active) [middle of 4 runs]
CCOC(=O)NCCOc1ccc(Oc2ccccc2)cc1	–	10 µM (active)
CCNc1nc(N)nc(Cl)n1	inactive	–
